The list is not random: actives were taken first. Their share in the collection is about 0.81%.
SRC3 inh – human NCOA3 inhibition; HEK293 GAL4-SRC3 luciferase reporter, luminescence; inhibition, % at 3.6 µM; hit rate 0.17% among 360,000;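 active = inhibition above a per-campaign cutoff, the mean of all compounds plus 3 SD, cut at about 60% in these data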;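 also: higher means less SRC3-driven luciferase light from the GAL4 reporter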
NR5A2 inv ag – NR5A2 inverse agonism in reporter assay | O00482 | HEK293T StAR-luciferase reporter, LRH-1 transfected, 24 h | inhibition, % at 3.6 µM | hit rate 0.13% among 360,000 | AID 602396;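 active = inhibition above the mean inhibition of all tested compounds plus 3 SD, cut at about 73% in these data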
NR2F2 inh – inhibitors of human COUP-TFII (NR2F2) | hit rate 0.7% among 370,000 | HEK293T NGFI-A luciferase reporter, luminescence | P24468 | inhibition, % at 8.6 µM;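 active = inhibition above a per-plate cutoff, mean inhibition of test wells between control levels plus 3 SD, cut at about 38% in these data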;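 also: cells cotransfected with COUP-TFII expression vector driving the NGFI-A reporter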
NCOA2 inhibitor – inhibits human steroid receptor coactivator 2; Q15596; inhibition, % at 9 µM; hit rate 0.17% among 370,000; HEK293 GAL4-SRC2 luciferase reporter, luminescence;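 active = inhibition above the mean inhibition of all tested compounds plus 3 SD, set per campaign, cut at about 52% in these data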
SRC1 inh – inhibits human SRC1 coactivator; Q15788; HEK293 GAL4-SRC1 luciferase reporter, luminescence; inhibition, % at 3.6 µM; hit rate 0.12% among 360,000; AID 588354;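 active = inhibition above the campaign mean plus 3 SD, with each screening campaign given its own cutoff, cut at about 60% in these data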
VP16 Luc counter – inhibits VP16 reporter, flagging COUP-TFII antagonist hits; HEK293 Gal4-VP16 luciferase reporter, luminescence; AID 687007; shares compounds with NR2F2 inh; hit rate 25% among 2,500; inhibition, % at 8.5 µM; in the data active = inhibition above about 13%
COUP-TFII conf – COUP-TFII (NR2F2) inhibition, confirmation assay; inhibition, % at 8.5 µM; HEK293 NGFI-A luciferase reporter, luminescence; AID 687008; hit rate 45% among 2,500; shares compounds with NR2F2 inh;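 active = mean inhibition over three repeats above a set limit taken from the earlier primary screen, cut at about 38% in these data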
Of the large screens only hits and unclear results are named; the others gave an inactive call (follow-up assays come after a bar, where shown); ! = not confirmed by another sample.

Cc1ccc2[nH]cc(/C=C/c3cc[n+](C)cc3)c2c1	NR2F2 inh 43 | VP16 Luc counter inactive | COUP-TFII conf inactive
COc1ccc(C2CC(=O)c3c(C)nc(N4CCN(Cc5ccccc5)CC4)nc3C2)cc1OC (stereo not drawn)	NR2F2 inh 62 | VP16 Luc counter inactive | COUP-TFII conf 39
CCn1c(/C=C/c2c[nH]c3ccccc23)nc2ccccc2c1=O	none
Cc1oc(-c2ccc(Cl)cc2)nc1CN1CCCC(C(=O)N2CCN(C(=O)c3ccco3)CC2)C1 (stereo not drawn)	NR2F2 inh 74 | VP16 Luc counter 14 | COUP-TFII conf 63
C(C#CCCCCCCCCC[n+]1ccccc1)#CCCCCCCCCC[n+]1ccccc1	SRC3 inh 65!, NR5A2 inv ag 85, NR2F2 inh 65 | VP16 Luc counter 16 | COUP-TFII conf inactive
NC(=O)[C@@H]1CC2(CC(c3cccc(NC(=O)COc4ccc(Cl)cc4)c3)=NO2)CN1C(=O)COc1ccc(Cl)cc1 (stereo partly drawn)	NR2F2 inh 45 | VP16 Luc counter inactive | COUP-TFII conf inactive
CC(=O)Nc1ccccc1OCC(=O)c1cc(C)n(Cc2cccs2)c1C	NR2F2 inh 73 | VP16 Luc counter inactive | COUP-TFII conf 81
CN(C)c1ccc(C(=O)/C=C/c2ccccc2)cc1	none
COc1ccc(C(=O)N2CCN(c3ccc([N+](=O)[O-])c(NCCc4ccc(OC)c(OC)c4)c3)CC2)cc1	NR2F2 inh 39 | VP16 Luc counter inactive | COUP-TFII conf 89
COC(=O)[C@]12CCCCC=C1N(Cc1cccc3ccccc13)C(=O)[C@H](CC(=O)NCc1ccc(OC)c(OC)c1)C2	NR2F2 inh 97 (no result: SRC3 inh, SRC1 inh) | VP16 Luc counter inactive | COUP-TFII conf 58
CCc1ccc(-c2nc(CN3CCC(C(=O)N4CCN(c5ccccn5)CC4)CC3)c(C)o2)cc1	none
Cc1cc(C)c(OCC(=O)OCC(=O)N2c3ccccc3CC2C)c(C)c1 (stereo not drawn)	none
COc1ccc(NC(=O)Nc2ccc(OCc3ccccc3)cc2)cn1	none
CCCCCC[n+]1ccccc1/C=C/c1ccc(N(C)C)cc1	SRC3 inh 82, NR5A2 inv ag 98, NR2F2 inh 92, SRC1 inh 72 | VP16 Luc counter 25 | COUP-TFII conf 89
Cc1ccc(S(=O)(=O)Nc2ncnc3sc(C)c(C)c23)cc1	none
Cc1cc(NC2CCCC2)n2nc(C)c(-c3ccccc3)c2n1	none
Cc1cccc(C)c1NC(=O)c1cc(S(=O)(=O)N2CCc3ccccc32)cn1C	none
CCC(=O)Nc1nc(-c2ccc3c(c2)CC(C)N3S(C)(=O)=O)cs1 (stereo not drawn)	none
CCOc1ccc(-c2cc(CCCC(=O)N3CCN(c4ccc(OC)cc4)CC3)no2)cc1	none
O=C(Nc1ccc2c(c1)OCCO2)C(c1cc2ccccc2o1)N1CCN(c2ccc(F)cc2)CC1 (stereo not drawn)	NR2F2 inh 39 | VP16 Luc counter inactive | COUP-TFII conf inactive
CC1Cc2ccccc2N1c1ncnc(N)c1[N+](=O)[O-] (stereo not drawn)	SRC3 inh 64.4, NR2F2 inh 47.3, NCOA2 inhibitor 72.5, SRC1 inh 65.8 | VP16 Luc counter 20.7 | COUP-TFII conf inactive
O=C(c1ccc(Cl)c(Cl)c1)N1CCN(c2ccnc3cc(Cl)ccc23)CC1	NR2F2 inh 54 (no result: SRC3 inh, NR5A2 inv ag, NCOA2 inhibitor, SRC1 inh) | VP16 Luc counter inactive | COUP-TFII conf inactive
O=C(NCc1ccc(F)c(F)c1)c1cccc2c(-c3cccnc3)coc12	none
Cc1cc(C)nc(SCC(=O)Nc2ccc(N3CCOCC3)c(Cl)c2)n1	NR2F2 inh 42 | VP16 Luc counter 18 | COUP-TFII conf 40
COc1ccc(C(=O)Nc2ccc(N3CCCCCC3)cc2)cc1S(=O)(=O)N1CCOCC1	NR2F2 inh 48.9 | VP16 Luc counter inactive | COUP-TFII conf inactive
O=C(NCc1ccccc1)C(c1ccco1)N1CCN(CCN2CCOCC2)CC1 (stereo not drawn)	none (no result: SRC3 inh, NR5A2 inv ag, SRC1 inh)
CCOC(=O)C1=C(C)NC(=O)C(C(N)=O)C1c1ccccc1 (stereo not drawn)	none
Cc1nn(C)c(Cl)c1NC(=O)OCc1ccc(Cl)cc1Cl	NR2F2 inh 53 | VP16 Luc counter inactive | COUP-TFII conf inactive
Cc1nc2ccc(NC(=O)c3ccc(S(=O)(=O)N(C)c4ccccc4)cc3)cc2s1	NR2F2 inh 49 | VP16 Luc counter inactive | COUP-TFII conf inactive
O=C(c1ccc(Oc2ccc([N+](=O)[O-])cc2Cl)cc1)N1CCCC1	none
O=C(/C=C/c1cccnc1)/C=C/c1cccnc1	NR2F2 inh 59, NCOA2 inhibitor 52 | VP16 Luc counter 38 | COUP-TFII conf inactive
CCN(CC1CCCO1)C(=O)c1cc(COc2ccccc2SC)on1 (stereo not drawn)	none
Cc1ccc(C)c(NC(=O)CN(C)C(=O)c2cccc(S(=O)(=O)N3CCCC3)c2)c1	none
CN(C)c1ccc(/C=N/NC(=O)C[n+]2ccccc2)cc1	none
Nc1cc(=O)[nH]c(SCc2ccc(Cl)cc2Cl)n1	NR2F2 inh 48 | VP16 Luc counter 16 | COUP-TFII conf inactive
COc1ccc(-c2cc(N)n(S(=O)(=O)c3ccc(F)cc3)n2)cc1OC	NR2F2 inh 46 | VP16 Luc counter inactive | COUP-TFII conf inactive
O=c1c2oc3ccccc3c2ncn1Cc1ccc(F)cc1	none
Cc1sc2ncnc(NCCc3ccc(S(N)(=O)=O)cc3)c2c1C	NR2F2 inh 66 | VP16 Luc counter inactive | COUP-TFII conf 61
COC(=O)C1=C(C(=O)OC)C(C(=O)OC)N2C=CC=CC2=C1C(=O)OC (stereo not drawn)	none
COc1cc(C(=O)NCCNc2nc3ccc(C)cc3cc2C#N)cc(OC)c1OC	none
CCN(CC)C(=O)CC[C@@H]1CC[C@]2(CCCN(Cc3ccncc3)C2)O1	none (no result: SRC3 inh, NR5A2 inv ag, SRC1 inh)
COc1ccc2c(c1)c(C(C)=O)c(C)n2CCc1ccccc1	NR2F2 inh 53 | VP16 Luc counter inactive | COUP-TFII conf inactive
CSc1ccc(CN(C)C(=O)c2cccc(S(=O)(=O)NCc3ccccc3)c2)cc1	none
Cc1ccc(Cn2ncc3c(N4CCN(Cc5ccc(Cl)cc5)CC4)ncnc32)cc1	NR2F2 inh 39 | VP16 Luc counter inactive | COUP-TFII conf 51
CCOC(=O)c1ccc(NC(=O)c2ccc(C)c(S(=O)(=O)N3CCOCC3)c2)cc1	NR5A2 inv ag 79.9, NR2F2 inh 80.7 | VP16 Luc counter inactive | COUP-TFII conf 81.5
O=C(NCCc1ccccc1)c1ccc2c(c1)OCCO2	NR2F2 inh 71.3, NCOA2 inhibitor 75.8 | VP16 Luc counter 36.5 | COUP-TFII conf 53.4
Cc1ccc(S(=O)(=O)N2CCCOC2CNC(=O)C(=O)NCc2ccncc2)cc1 (stereo not drawn)	none
COc1ccc(NS(=O)(=O)c2cccc(C(=O)OCC(=O)N3CCN(c4ccc(OC)cc4)CC3)c2)cc1	NR2F2 inh 39 | VP16 Luc counter inactive | COUP-TFII conf inactive
O=C(CN1CCC(c2nc3ccccc3s2)CC1)N1CCCCC1	none
Cc1ccc(C)c(NC(=O)CN(C)C(=O)c2cccc(S(=O)(=O)N3CCN(Cc4ccccc4)CC3)c2)c1	NR2F2 inh 45 | VP16 Luc counter inactive | COUP-TFII conf inactive

Screening data as filed in PubChem BioAssay.
